PubChem BioAssay (NCI)
About 79,000 compounds went through this panel and 15% of them were active in at least one assay; those are over-represented in the sample as a whole. Unmarked numbers belong to inactive results. The source made the active and inactive calls. Cut-off read from the data, not from the text of the source: active = growth inhibition above about 70%; inactive = the rest.

What was measured:
[1] = NCI Yeast Anticancer Drug Screen. Data for the rad50 strain (AID 155);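 note: 0% = growth of vehicle-only cultures of the same strain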; settings: S. cerevisiae rad50 strain growth inhibition, active compounds read high
How it was run: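 Inhibition values express reduced yeast growth in compound-treated cultures relative to vehicle-treated controls.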

[2] = NCI Yeast Anticancer Drug Screen. Data for the mec2-1 strain (AID 157); settings: S. cerevisiae mec2-1 strain, active compounds read high
How it was run: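 Yeast mec2-1 mutant treated with compound. Readout: growth inhibition vs vehicle controls.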

[3] = NCI Yeast Anticancer Drug Screen. Data for the sgs1 mgt1 strain (AID 161);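 note: 0% = growth of cultures given vehicle only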; settings: S. cerevisiae sgs1 mgt1 strain, active compounds read high
How it was run: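 Genetically altered yeast, compound exposure, growth inhibition relative to vehicle.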

[4] = NCI Yeast Anticancer Drug Screen. Data for the cln2 rad14 strain (AID 165);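 note: 0% = growth equal to vehicle treated cultures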; settings: S. cerevisiae cln2 rad14 strain, active compounds read high
How it was run: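 cln2 rad14 yeast strain; compound exposure; growth inhibition read vs vehicle controls.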

[5] = NCI Yeast Anticancer Drug Screen. Data for the bub3 strain (AID 167); settings: S. cerevisiae bub3 mutant strain, active compounds read high
How it was run: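 Steps: expose the mutant yeast strain to compound; grow alongside vehicle-treated cultures; measure growth; express inhibition against the vehicle cultures.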

[6] = NCI Yeast Anticancer Drug Screen. Data for the mlh1 rad18 strain (AID 175); settings: S. cerevisiae mlh1 rad18 strain growth inhibition, active compounds read high
How it was run: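 Yeast w/ defined DNA-repair lesions; compound exposure; growth vs vehicle controls → % inhibition.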

[7] = at 5.0 µM (retest, dose inferred, filed as 0.5)
[8] = at 50.0 µM (retest, dose inferred, filed as 5.0)

SMILES	growth inhibition [1, 7]	growth inhibition [1, 8]	growth inhibition ([1]; at 50.0 µM)	growth inhibition [2, 7]	growth inhibition [2, 8]	growth inhibition ([2]; at 50.0 µM)	growth inhibition [3, 7]	growth inhibition [3, 8]	growth inhibition ([3]; at 50.0 µM)	growth inhibition [4, 7]	growth inhibition [4, 8]	growth inhibition ([4]; at 50.0 µM)	growth inhibition [5, 7]	growth inhibition [5, 8]	growth inhibition ([5]; at 50.0 µM)	growth inhibition [6, 7]	growth inhibition [6, 8]	growth inhibition ([6]; at 50.0 µM)
O=C1CC(c2ccccc2)C(=O)N2C(=O)CC(c3ccccc3)C(=O)N12 (configuration not stated)	1%	28%	42.2%	2%	3%	7.6%	-5%	8%	1.35%	-5%	-9%	-27.1%	0%	28%	71.5% (active)	2%	-7%	45.8%
CS(=O)(=O)OCCN(CCOS(C)(=O)=O)c1ccc(C=Nc2cccc(Cl)c2)cc1	35%	90% (active)	92.7% (active)	40%	91% (active)	86.5% (active)	17%	74% (active)	88.8% (active)	17%	86% (active)	71.3% (active)	1%	50%	43%	70% (active)	95% (active)	96.7% (active)
Cn1c(-c2ccc(/C=N/NC(N)=NCCCCCCN=C(N)N/N=C/c3ccc(-c4c[n+]5ccccc5n4C)cc3)cc2)c[n+]2ccccc12	97% (active)	98% (active)	98.2% (active)	97% (active)	98% (active)	96.8% (active)	97% (active)	98% (active)	97.2% (active)	95% (active)	98% (active)	89.3% (active)	97% (active)	99% (active)	97.3% (active)	97% (active)	98% (active)	97.7% (active)
O=C(O)/C=C/c1ccc([N+](=O)[O-])o1	12%	50%	87.4% (active)	5%	38%	80% (active)	9%	67%	90% (active)	-3%	38%	62.4%	4%	42%	76% (active)	11%	81% (active)	93.2% (active)
O=[N+]([O-])c1ccc(N=Nc2ccc(O)cc2O)cc1	48%	97% (active)	98.5% (active)	24%	98% (active)	98.9% (active)	36%	98% (active)	98.3% (active)	-1%	97% (active)	90.4% (active)	45%	97% (active)	98.9% (active)	28%	97% (active)	97.7% (active)
CC(/C=C/c1cccs1)=N\C(=S)NC(N)=S	-1%	0%	3.7%	10%	32%	28.4%	1%	12%	26.7%	-1%	-4%	2.05%	1%	52%	77.8% (active)	-5%	12%	25.9%
Cc1ccc2c(ccc3c[n+]4c5ccccc5ccc4n32)c1	96% (active)	99% (active)	99.4% (active)	92% (active)	99% (active)	99.5% (active)	95% (active)	100% (active)	98.7% (active)	94% (active)	99% (active)	97.3% (active)	93% (active)	99% (active)	99.3% (active)	95% (active)	99% (active)	99.2% (active)
CCCCCCCCCCCCOC(=O)C[n+]1cccc(C(=O)Nc2ccc(Cl)cc2)c1	76% (active)	98% (active)	98.8% (active)	56%	99% (active)	99.2% (active)	60%	98% (active)	99% (active)	53%	99% (active)	100% (active)	85% (active)	99% (active)	98.8% (active)	88% (active)	99% (active)	98.4% (active)
COC(=O)/C=C1/Nc2ccc(Cl)cc2C(=O)NC1=O	44%	56%	39.3%	36%	45%	27.2%	36%	54%	58.9%	23%	42%	28.9%	41%	80% (active)	30.8%	40%	52%	33.5%
